These results are taken from PubChem BioAssay (Tox21).

Inconclusive results are not listed. Where a call stands in place of a potency, no number is given. Calls of active or inactive are those of the source. Calls follow the shape of the dose curve; as a rule, active = well fitted cell-killing curve with a large enough effect in the repeat runs; inconclusive = weak or mixed curves; inactive = flat fitted curve, though single readings scatter.

The assay can be described thus: qHTS RealTime-Glo MT Cell Viability Assay in HepG2 cells - 32 hour (AID 1224877). Also: nearly all actives have a fitted effect of over 55% in size. The following applies: RealTime-Glo luminescence; series mostly up to 76.8 µM; activity change, negative = cytotoxic: at the top concentration. The text has this: U.S. Tox21 Program National Center for Advancing Translational Sciences [NCATS] NIH Chemical Genomics Center [NCGC] U.S. Environmental Protection Agency [EPA] National Institutes of Environmental Health Sciences [NIEHS] National Toxicology Program [NTP] U.S. Food and Drug Administration [FDA] Tox21 Assay Overview: Measure of cell viability is critical in the cell-base assay. Analysis of cell viability is necessary for the characterization of cell responses to cytotoxic drugs and environmental stress. A RealTime-Glo MT Cell Viability Assay to monitor cell viability in real time of continues cell culture during 40 hours of compound treatment was used to screen Tox21 10K library compounds in HepG2 cells. The RealTime-Glo MT Cell Viability Assay is a nonlytic, homogeneous, bioluminescent method to measure cell viability in real time using a simple, plate-based method. The assay involves adding NanoLuc luciferase and a cell-permeant prosubstrate to cells in culture. Viable cells reduce the proprietary prosubstrate to generate a substrate for NanoLuc luciferase. This substrate diffuses from cells into the surrounding culture medium, where it is rapidly used by the NanoLuc Enzyme to produce a luminescent signal. The signal correlates with the number of viable cells, making the assay well suited for cytotoxicity studies.
Tox21 Assay Protocol Summary: The mixture of HepG2 cell suspension and reagents were dispensed at 600cells/6 ul/well in 1536-well tissue culture treated black solid bottom plates using a Multidrop dispenser. After the assay plates were incubated at a 37 C/5% CO2 incubator for 5 hours, 23 nL of compounds dissolved in DMSO, positive and negative controls was transferred to the assay plate by a pintool work station. The plates were incubated at 37 C for 40 hours. The luminescence intensity were measured at 0h, 8h, 16h, 24h, 32h and 40h time points using ViewLux plate reader during compound treatment.
Turning to `C=C(C)C(=O)OCCC[Si](OC)(OC)OC`, the Potency result is “inactive”.
With `CCOC(=O)[C@H](CCc1ccccc1)N[C@@H](C)C(=O)N1Cc2ccccc2C[C@H]1C(=O)O`, the Potency result is “inactive”.
In the case of `CS(=O)(=O)Nc1ccc([N+](=O)[O-])cc1Oc1ccccc1`, the Potency entry is “inactive”.
Still for that read-out and setting: then `CC[Si](OC(C)=O)(OC(C)=O)OC(C)=O`, with “inactive”; and `Cc1cc(Cc2ccc(N)c(C)c2)ccc1N`, with “inactive”; and `CCCCCCCCCCCCOCC1CO1` (stereo not given), with “inactive”.
As for `NC(=O)/N=N/C(N)=O`, the Potency entry was “inactive”.
Turning to `O=C1N=C(O)CN1/N=C/c1ccc(-c2ccc([N+](=O)[O-])cc2)o1`, the Potency entry was “inactive”.
On the same count and under the same terms, the value for `COC(=O)c1ccc(C(=O)OC)cc1` was “inactive”; that for `CC1=CC[C@H]2C[C@@H]1C2(C)C` was “inactive”.
On to `CC(=O)Nc1ccc(C(=O)O)cc1`, for which the Potency result was “inactive”.
Still for that read-out and setting: then `O=[N+]([O-])c1cccc(Cl)c1`, with “inactive”; and `COCC(C)O` (stereo not given), with “inactive”.
Regarding `CCCCCCC(C)(C)S`, the Potency result was “inactive”.
Still for that read-out and setting: the value for `CCCCCCCCCC(=O)O` was “inactive”; that for `Cc1cc(=O)[nH]c(C(C)C)n1` was “inactive”; that for `O=Nc1ccc(O)cc1` was “inactive”.
As for `CCCCC(CC)C(=O)OCCOCCOCCOC(=O)C(CC)CCCC` (stereo not given), the Potency result is “inactive”.
Still for that read-out and setting: then `c1ccc2[nH]cnc2c1`, with “inactive”.
On the same count and under the same terms, the value for `O=C(Cl)c1c(Cl)c(Cl)c(C(=O)Cl)c(Cl)c1Cl` was “inactive”.
Turning to `Nc1c(S(=O)(=O)O)cc(Br)c2c1C(=O)c1ccccc1C2=O`, the Potency entry was “inactive”.
On the same count and under the same terms, then `Clc1ccc(Cl)c(Cl)c1Cl`, with “inactive”; and `OCC#CCO`, with “inactive”.
Still for that read-out and setting: then `CS(=O)(=O)c1ccc([C@@H](O)[C@@H](CO)NC(=O)C(Cl)Cl)cc1`, with “inactive”; and `C=C(C#N)C(=O)OCC`, with “inactive”.
Same read-out and setting: then `CC(C)NCC(O)COc1cccc2ccccc12` (stereo not given), with “inactive”; and `CC(C)(N=C=O)c1cccc(C(C)(C)N=C=O)c1`, with “inactive”; and `CCCCCCCCC`, with “inactive”.
Turning to `OC1CCCC1`, the Potency entry was “inactive”.
Still for that read-out and setting: then `C=C1C2CCC(C2)C1(C)C` (stereo not given), with “inactive”.
For the compound `CCC(=O)O`, the Potency result is “inactive”.
Same read-out and setting: the value for `C=C(C)C(=O)OCCCCCC` was “inactive”; that for `O=c1c(-c2ccc(O)cc2)coc2cc(O)ccc12` was “inactive”.
As to `O=C1CCCCC1`, the Potency entry was “inactive”.
The same measure, in the same setting: then `CC(=O)CCc1ccccc1`, with “inactive”.
The same measure, in the same setting: then `c1ccc2ccccc2c1`, with “inactive”; and `NCCc1ccc(O)c(O)c1`, with “inactive”.
`Cc1cc(O)c2c(c1)C(=O)c1cc(O)cc(O)c1C2=O`: the “activity change, negative = cytotoxic” value was 3.64% [at 35.3 µM] (inactive).
Consider `Cc1ccc(C(=O)O)o1`, for which the Potency entry is “inactive”.
Same read-out and setting: the value for `NS(=O)(=O)c1cc2c(cc1Cl)NC=NS2(=O)=O` was “inactive”.
